A number with no mark means an inactive call.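 How the source made its calls: active = growth AUC significantly below the DMSO wells by Dunnett test; inactive = the rest.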
Assays:
Assay in all cases: relative growth (AUC of 72 h growth curve relative to DMSO control, dAUC) (ratio); higher = more growth (less inhibition), active = hit call of the paper
Conditions in all cases: 20 µM
[1] = compound: C=CCOC(Cn1ccnc1)c1ccc(Cl)cc1Cl
How it was run: (§1)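 Each chemical was tested at 20 µM (1% DMSO) in 96-well plates seeded with a 1:100 dilution of cultures grown to carrying capacity in Luria–Bertani medium. These were isolates from Icelandic stream sediments and Silwood Park soil, as well as whole sediment communities. A plate reader took A600 readings hourly over 72 h, and three biological replicates were averaged. Relative growth (dAUC) is the spline-integrated area under the growth curve relative to the mean of the DMSO controls.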

[2] = compound: CC(=O)CC(c1ccccc1)c1c(O)c2ccccc2oc1=O
How it was run: as §1

[3] = compound: CC1COc2ccccc2N1C(=O)C(Cl)Cl
How it was run: as §1

[4] = compound: CCCCC(CC)CN1C(=O)[C@@H]2[C@H](C1=O)[C@@H]1C=C[C@H]2C1 (mixture of isomers)
How it was run: as §1

[5] = compound: CCCCCCCCc1c(CC)nc2ncnn2c1N
How it was run: as §1

[6] = compound: CCCCOCCOCCOCc1cc2c(cc1CCC)OCO2
How it was run: as §1

[7] = compound: CCCOC(=O)NCCCN(C)C
How it was run: as §1

[8] = compound: COC(=O)c1csc(C)c1S(=O)(=O)NC(=O)n1nc(OC)n(C)c1=O
How it was run: as §1

[9] = compound: Cc1ccc(C(C)NC(=O)[C@@H](NC(=O)OC(C)C)C(C)C)cc1
How it was run: as §1

[10] = compound: Cc1nn(C)c(Oc2ccccc2)c1/C=N/OCc1ccc(C(=O)OC(C)(C)C)cc1
How it was run: as §1

[11] = compound: Cn1cc(C(=O)Nc2ccc(F)cc2-c2ccc(Cl)c(Cl)c2)c(C(F)F)n1
How it was run: as §1

[12] = compound: Cn1cc(C(=O)Nc2ccccc2-c2cc(F)c(F)c(F)c2)c(C(F)F)n1
How it was run: as §1

[13] = compound: O=C(NCc1ncc(C(F)(F)F)cc1Cl)c1c(Cl)cccc1Cl
How it was run: as §1

[14] = compound: Oc1c(Cl)cc(Cl)c(Cl)c1Cc1c(O)c(Cl)cc(Cl)c1Cl
How it was run: as §1

[15] = compound: S=C([S-])NCCNC(=S)[S-].S=C([S-])NCCNC(=S)[S-].[Mn+2].[Zn+2]
How it was run: as §1

[16] = compound: c1ccc2[nH]c(-c3cscn3)nc2c1
How it was run: as §1

Target	relative growth [1]	relative growth [2]	relative growth [3]	relative growth [4]	relative growth [5]	relative growth [6]	relative growth [7]	relative growth [8]	relative growth [9]	relative growth [10]	relative growth [11]	relative growth [12]	relative growth [13]	relative growth [14]	relative growth [15]	relative growth [16]
Aeromonas 3 (Aeromonas popoffii)	0.933	0.992	0.988	0.988	1	1.04	1.02	1.03	1.03	1.01	0.999	1.04	1.04	0.00174 (active)	1.11	1.04
Community 9	0.764	0.985	1.02	0.846	1.02	0.906	1	1.1	0.905	0.906	0.839	1.05	1.03	0.306 (active)	1.03	0.911
Microbacterium 1 (Microbacterium arborescens)	0.965	1.05	0.934	0.918	0.98	0.988	1.02	1.03	0.968	1.03	1.04	1.01	1.05	0.0384 (active)	0.986	0.983
Community 7	0.922	1.03	0.994	0.872	1.03	1.04	1.12	1.02	1.08	1	1.06	1.05	1.07	0.468	1.12	1.03
Paenibacillus 1 (Paenibacillus castaneae)	0.0487 (active)	0.878	0.947	0.923	0.906	1	1.08	1.03	0.947	0.866	0.835	1.01	1.04	0.0147 (active)	0.978	0.987
Rhizobium 1 (Rhizobium herbae)	0.836	0.893	1.03	0.888	0.952	1.04	1.06	0.92	1.02	1.02	0.332 (active)	0.185 (active)	0.977	0.0348 (active)	1.09	1.14
Carnobacterium 1 (Carnobacterium gallinarum)	0.879	0.827	0.955	0.823	1.13	0.363	0.986	1.17	1.01	0.951	0.779	1	1.16	0.00936 (active)	0.913	0.908
Argrobacterium 1 (Agrobacterium sp.)	1.11	0.978	1.03	1.13	1.04	0.946	0.985	1.01	1.01	1.17	0.953	0.918	1.02	0.705 (active)	1.14	0.852
Flavobacterium 1 (Flavobacterium glaciei)	0.25 (active)	1.03	1.04	1.05	0.922	0.986	1.02	0.979	0.922	0.849	0.793	1.05	0.965	0.0158 (active)	0.895	0.915
Community 6	0.861	0.916	0.942	0.75	1.02	0.907	1.02	1.01	0.928	0.712	0.852	1.06	0.966	0.442 (active)	1.16	1.01
Prolinoborus 1 (Prolinoborus fasciculus)	0.664 (active)	0.986	0.921	0.937	0.883	0.915	1.04	1.02	1.02	0.945	0.947	1.01	0.999	0.0191 (active)	0.861	0.964
Bacillus 1 (Bacillus foraminis)	0.916	1.09	0.965	1.04	1.05	1.03	1.01	1.11	0.884	1.07	0.918	1.06	1.08	0.408 (active)	1.05	0.853
Neobacillus 1 (Neobacillus soli)	0.996	0.98	0.978	0.974	0.944	1.04	1.01	1.07	0.946	0.942	0.848	1.02	1	0.507 (active)	1.06	0.976
Arthrobacter 2 (Arthrobacter humicola)	0.195 (active)	0.972	0.871	0.869	0.929	0.384 (active)	1.07	1	0.87	0.771	0.627	0.983	0.96	0.00995 (active)	0.932	1.19
Arthrobacter 1 (Arthrobacter humicola)	0.626 (active)	1.01	0.901	0.835	0.931	1.01	1.04	1.12	0.932	1.26	0.846	0.99	0.993	0.00912 (active)	0.994	0.932
Aeromonas 1 (Aeromonas sp. AE235)	0.944	0.96	0.999	0.966	0.969	0.979	0.944	1.04	0.959	1.02	0.985	1.03	0.991	0.000683 (active)	0.955	0.952

From the supplement of paper PMC12067926
